Laboratory results from PubChem BioAssay.
A number with no mark means an inactive call. The rule behind the calls is not given here.

target: Pantothenate synthetase (Mycobacterium tuberculosis (strain ATCC 25618 / H37Rv)) (UniProt P9WIL5); test: Coupled enzyme confirmation of inhibitors against recombinant Mtb PanC (AID 375); settings: coupled enzyme assay; at 10 µM, active compounds read high;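 note: 0% = full reaction with vehicle and 100% = no enzyme background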
Sequence (P9WIL5 whole entry, looked up): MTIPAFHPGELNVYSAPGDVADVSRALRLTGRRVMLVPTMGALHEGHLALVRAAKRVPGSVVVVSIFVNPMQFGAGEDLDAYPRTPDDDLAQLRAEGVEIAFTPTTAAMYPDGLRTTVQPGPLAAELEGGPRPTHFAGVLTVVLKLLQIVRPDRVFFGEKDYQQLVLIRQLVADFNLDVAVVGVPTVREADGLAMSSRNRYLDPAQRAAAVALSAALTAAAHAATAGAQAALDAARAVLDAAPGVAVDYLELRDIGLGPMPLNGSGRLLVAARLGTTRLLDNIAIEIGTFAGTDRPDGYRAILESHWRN

Row | Structure (SMILES) | inhibition [%]
1 | O=C1CCC(C(=O)N(Cc2ccco2)C2(C(=O)NC3CCCC3)CCCCC2)N1 (stereo not drawn) | 0
2 | Cn1c(=O)c2c(nc(SCCOc3ccc4ccc(=O)oc4c3)n2C)n(C)c1=O | 0
3 | CCCn1c(OC)nc2c1c(=O)n(C)c(=O)n2C | 0
4 | CCCCC[C@H](O)/C=C/[C@@H]1[C@@H](CCCCCCC(=O)O)[C@@H](O)C[C@H]1O | 0
5 | COc1ccccc1NC(=O)N(C1CCCC1)C1CCN(C(C)=O)CC1 | 1
6 | CCOC(=O)N1CCN(c2c(NCCCOC(C)C)c(=O)c2=O)CC1 | 4
7 | Cc1ccc(S(=O)(=O)NCCC(=O)OCn2nnc3ccccc3c2=O)cc1 | 1
8 | N#Cc1c(NC(=O)CSc2nnnn2C2CCCC2)sc2c1CCCC2 | 7
9 | Cc1nc(-c2ccccc2)sc1C(N)=O | 0
10 | CN1CCCC(OC(=O)COc2ccc(Br)cc2)C1 (stereo not drawn) | 3
11 | O=C(Nc1cccc(C(F)(F)F)c1)c1ccco1 | 0
12 | CCCN(CCC)CCNS(=O)(=O)c1ccc2c(c1)oc(=O)n2C | 2
13 | COc1ccc(CCN2C(=O)CC(N3CCOCC3)C2=O)cc1 (stereo not drawn) | 0
14 | CCOc1cc2[nH]c(=S)n(CC3CCCO3)c(=O)c2cc1OCC (stereo not drawn) | 9
15 | CCSc1ccccc1C(=O)Nc1cccc(OC)c1 | 0
16 | COc1ccc(C)cc1NC(=O)CCC(=O)Nc1ccc2nc(N3CCN(C)CC3)cc(C)c2c1 | 0
17 | COc1ccc(C(=O)Nc2ccc(C)cn2)c(OC)c1 | 0
18 | CCOC(=O)N1CCC(NC(=O)Cc2ccc(-n3c(=O)[nH]c4ccccc4c3=O)cc2)CC1 | 3
19 | CC(=O)OC[C@H]1O[C@@H](n2ncc(=O)[nH]c2=O)[C@H](OC(C)=O)[C@@H]1OC(C)=O | 0
20 | CC(NC(=O)NC12CC3CC(CC(C3)C1)C2)C1CCCO1 (stereo not drawn) | 5
21 | CC(C)c1nnc(NC(=O)Cc2cccs2)s1 | 0
22 | OC(CN1CCN(c2ccccn2)CC1)Cn1c2ccccc2c2ccccc21 (stereo not drawn) | 0
23 | CCOC(=O)c1[nH]c2ccccc2c1NC(=O)CCN1CCN(C(=O)OCC)CC1 | 0
